# Compound activity from PubChem.
# Rows were chosen to be rich in hits. Some 12% of all compounds tested hit in one or more screens of this group.
# G9a block = blocks human histone lysine methyltransferase G9a; Q96KQ7; G9a H3K9 monomethylation, AlphaScreen, 2 h; Potency, µM (highest dose often 102 µM), for the others: top-dose activity, negative = inhibition, most hits filed as inhibitors; 350,000 compounds, 8.8% hits; AID 504332; also: % is scaled to controls: 0 for no effect and ±100 for the full control effect; nearly all actives have a fitted effect of over 75% in size
# Target sequence (Q96KQ7 913-1193 limits assumed): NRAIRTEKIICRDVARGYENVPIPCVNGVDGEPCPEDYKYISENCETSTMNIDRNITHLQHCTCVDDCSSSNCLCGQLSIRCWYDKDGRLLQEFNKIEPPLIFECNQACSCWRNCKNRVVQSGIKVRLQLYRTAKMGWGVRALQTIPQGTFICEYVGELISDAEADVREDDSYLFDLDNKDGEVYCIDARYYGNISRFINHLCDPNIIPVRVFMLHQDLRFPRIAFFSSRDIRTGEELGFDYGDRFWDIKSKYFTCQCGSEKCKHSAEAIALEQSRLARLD
#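 Methyltransferase reactions run at room temperature for 2 h (20 nM enzyme, 500 nM biotin-H3K9 peptide, 20 uM SAM) after a 15 min compound preincubation; product detected by AlphaScreen beads and anti-H3K9me1 antibody.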
# JMJD2A Tudor inh = inhibitors of human JMJD2A Tudor domain; O75164; AlphaScreen JMJD2A-Tudor / H3K4me3 peptide binding; Potency, µM (titrated, usually from 114 µM), without a hit: at the top dose activity change, negative = inhibition, usual class: inhibitors; 390,000 compounds, 4.4% hits; AID 504339; also: % is scaled to controls: 0 for no effect and ±100 for the full control effect; nearly all actives have a fitted effect of over 50% in size
# BAZ2B inh = inhibitors of human BAZ2B bromodomain. Q9UIF8. AlphaScreen BAZ2B-H3K14Ac peptide displacement. Potency, µM (series often up to 114 µM), inactives show at the top dose activity change, negative = inhibition, usual class: inhibitors. 360,000 compounds, 4.4% hits. AID 504333; also: % is scaled to controls: 0 for no effect and ±100 for the full control effect; nearly all actives have a fitted effect of over 60% in size
#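 BAZ2B 50 nM plus b-H3(5-23)K14Ac 50 nM, PBS pH 7.4/0.01% Tween-20, 30 min RT; compound added (max 110 uM), 30 min RT; streptavidin donor/Ni-chelate acceptor beads 10 ug/mL final, 20 min dark; AlphaScreen read.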
# Sfp inh = Sfp phosphopantetheinyl transferase inhibition; Q9F4F7; Biochemical Sfp PPTase activity, qHTS; Potency, µM, without a hit: largest response in the series, negative = inhibition, usual class: inhibitors; 310,000 compounds, 3.5% hits; AID 1490;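 also: the enzyme is Sfp with the accession as filed and its product quenches rhodamine fluorescence; 0% = enzyme reaction without inhibitor and -100% = no enzyme wells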
#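 Reaction rates are the 30-min fluorescence difference (ex 525, em 598 nm) in wells containing 15 nM Sfp, 5 uM rhodamine-CoA and 12.5 uM BHQ-2-YbbR at pH 7.6 with 10 mM MgCl2.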
# HP1b chromo inh = inhibitors of HP1-beta chromodomain binding to methylated histone tails | 390,000 compounds, 0.56% hits | AlphaScreen HP1-beta / biotin-H3K9me3 peptide binding | P83916 | AID 540317 | Potency, µM (highest dose often 114 µM), inactives show at the highest dose activity change, negative = inhibition, most hits filed as inhibitors; also: nearly all actives have a fitted effect of over 70% in size
# Target sequence (P83916 whole entry, looked up): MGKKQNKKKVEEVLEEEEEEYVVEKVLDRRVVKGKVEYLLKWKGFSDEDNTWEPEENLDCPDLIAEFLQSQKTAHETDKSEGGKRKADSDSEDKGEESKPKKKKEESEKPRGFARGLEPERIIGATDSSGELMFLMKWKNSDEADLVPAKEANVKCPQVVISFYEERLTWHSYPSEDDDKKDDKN
#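 AlphaScreen: HP1-beta (50 nM) preformed 30 min with biotin-H3(1-18)K9me3 peptide (50 nM) in PBS pH 7.4, 0.01% Tween-20. Compound added for 30 min at RT, then streptavidin donor/nickel chelate acceptor beads (10 ug/mL) for 30 min.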
# L3MBTL1 inh = L3MBTL1 (human) inhibition; AlphaScreen L3MBTL1–H3K9me1 peptide binding; AID 485360; Q9Y468; 230,000 compounds, 0.66% hits; Potency, µM (doses to about 57.1 µM), for inactives: top-dose activity, negative = inhibition, hits mostly inhibitors; also: % is scaled to controls: 0 for no effect and ±100 for the full control effect; nearly all actives have a fitted effect of over 60% in size
#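 L3MBTL1 (50 nM) pre-complexed 30 min with biotinylated H3(1-15)K9me1 peptide (75 nM), then compounds added for 30 min at room temperature; AlphaScreen streptavidin donor/nickel chelate acceptor beads (10 ug/mL final) read after 30 min dark incubation.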
# * marks the source's active call; other numbers are inactive results; ? = inconclusive; / = no result shown; ! = repeats disagree; [ ] = remark or other dose. Calls follow the shape of the dose curve; as a rule, active = well fitted curve in the direction sought with a large enough effect; inconclusive = small, poorly fitted or top-dose-only effect, or another doubt; inactive = no such curve, though single readings can be large; an effect the other way counts as inactive or inconclusive. Potency is read from the fitted curve at half-maximal effect.
SMILES,G9a block,JMJD2A Tudor inh,BAZ2B inh,Sfp inh,HP1b chromo inh,L3MBTL1 inh
CC1=NNC(=O)C1Br (centres undefined),/,89µM*,/,/,14µM*,/
CC[C@H](C)[C@H](NC(=O)[C@H](CCCN=C(N)N)NC(=O)[C@H](CCCN=C(N)N)NC(=O)[C@H](CC(C)C)NC(=O)[C@H](Cc1ccccc1)NC(=O)CNC(=O)CNC(=O)[C@@H](N)Cc1ccc(O)cc1)C(=O)O,41%[59 µM],/,/,-15%,/,/
C=C1C(=O)O[C@@H]2C[C@@H](C)[C@@H]3C=CC(=O)[C@@]3(C)[C@@H](O)[C@H]12,11µM*!,-14%,1%,79µM*,40%,/
COc1cc(OC2CCN(C(C)=O)CC2)ccc1C(=O)N1CCC(N2C(=O)OCc3ccccc32)CC1,33%[59 µM],/,/,17%,/,/
O=C1C=C2C=C[C@@H]3C[C@@]2(O1)[C@H]1CCCCN31,/,/,/,16%,/,/
CC(=NCc1ccco1)c1c(O)n(-c2ccccc2C)c(=O)[nH]c1=O,/,-13%,-5%,6%,14%,4%
O=C(N/N=C/c1c(O)n(CCc2ccccc2)c(=O)[nH]c1=O)c1ccncc1,20µM*,-32%,56µM*,2%,41%,-18%
CC(CNC(=O)CCS(=O)(=O)c1ccc2c(c1)oc(=O)n2C)c1ccccc1 (centres undefined),26%,-7%,-15%,15%,38%,/
COc1ccc(OC)c(NC(=O)C2C(C(=O)O)C3(Cl)C(Cl)=C(Cl)C2(Cl)C3(Cl)Cl)c1 (centres undefined),45µM*,-19%,-31%,-1%,9%,-15%
COc1cc(C=C2C(=O)NC(=O)NC2=O)ccc1OCc1ccc([N+](=O)[O-])cc1,25µM*,35µM*,/,32µM*,21%,-2%
[O]=[Cr](=[O])([OH])[O][Cr](=[O])(=[O])[OH],1%[59 µM],/,/,4%,/,/
Clc1cccc(Cl)c1CN1CCN(c2ccccc2)CC1,25µM*,3.2µM*,35µM*,-26%,?,/
CN1C(=O)C(=Cc2ccccc2OCc2ccccc2Cl)C(=O)N(C)C1=O,30%[59 µM],96%,51%,50µM*,101%,9%
CC(C)(C)C(=O)Cn1c(NCCCl)nc2ccccc21,40µM*,-10%,-21%,8%,32%,2%
O=C1NC(=O)N(c2ccccc2)C(=O)/C1=C\c1ccccc1[N+](=O)[O-],28µM*,-9%,-8%,22µM*,12%,1%
C[N+]1(C)[C@@H]2CC(OC(=O)[C@@H](CO)c3ccccc3)C[C@@H]1[C@H]1O[C@H]12 (some centres undefined),-47%[59 µM],/,/,-2%,/,/
CC(N)Cc1ccc(O)cc1 (centres undefined),-34%[2.33 µM],/,/,8%,/,/
CCCc1cc(N2CCN(c3ccc(OC)cc3)CC2)n2cnnc2n1,?,-25%,?,/,15%,/
O=C1NC(=O)N(CCC2=CCCCC2)C(=O)/C1=C\c1cccs1,?,?,?,50µM*,24%,?
CCC(C)(S(=O)(=O)CC)S(=O)(=O)CC,-25%[12.7 µM],/,/,15%,/,/
O=c1[nH]c(=O)n(Cc2ccco2)c(O)c1C=NC1CC1,5%[59 µM],-14%,4%,-15%,22%,-3%
Cc1ccc(NS(=O)(=O)c2ccc(OCC(=O)N3CCN(C)CC3)cc2)cc1,/,-10%,-12%,-1%,18%,/
O=C1NC(=O)C(=Cc2ccc(Oc3ccc([N+](=O)[O-])cc3)cc2)C(=O)N1,35µM*,56µM*,-35%,20µM*,-6%,?
COc1ccc2[nH]cc(CCN=C(NC(=O)c3ccccc3OC)Nc3nc(C)cc(C)n3)c2c1,?,?,25µM*,/,-4%,/
CC1=NCCc2c1[nH]c1cc(O)ccc21,1.4µM*!,-19%,4%,79µM*!,39%,-6%
CC(C)C[C@H](NC(=O)[C@@H](N)Cc1ccccc1)C(=O)N[C@@H](Cc1ccccc1)C(=O)N[C@@H](CCC(N)=O)C(=O)N1CCC[C@H]1C(=O)N[C@@H](CCC(N)=O)C(=O)N[C@@H](CCCN=C(N)N)C(=O)N[C@@H](Cc1ccccc1)C(N)=O,/,/,/,33%,/,/
NC(=O)CSc1nc2cc(S(=O)(=O)N3CCOCC3)ccc2o1,/,-23%,/,/,?,-9%
C[C@](N)(CCP(=O)(O)O)C(=O)O,14µM*!,4µM*,?,-20%,-15%,2%
O=C(Nc1ccccc1)N1CC[C@@]2(CCCNC2)C1,-2%[12.7 µM],/,/,?,/,/
CCCCCCC[n+]1ccc(-c2cc[n+](CCCCCCC)cc2)cc1,4.5µM*,?,79µM*,-17%,3%,-2%
